Assay [1] in a line: ATG_GRE_CIS: Attagene CIS-FACTORIAL HepG2 Assay for human Glucocorticoid Response Elements (GRE) (AID 2282947). The following applies: HepG2 GRE cis-reporter, Attagene multiplex mRNA; actives raise or lower the signal. The gist of the method:
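Reporter transcripts read by RT-PCR with capillary electrophoresis fluorescence after a 24 h chemical exposure of HepG2 cells transiently transfected with multiple cis-element reporter units. Gain or loss fitted against DMSO.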

Assay [2] can be described thus: ATG_ISRE_CIS: Attagene CIS-FACTORIAL HepG2 Assay for human Interferon Regulatory Factor 1 (IRF1) binding to an Interferon-Stimulated Response Element (ISRE) (AID 2282948). As to conditions: HepG2 ISRE cis-reporter (Attagene), mRNA transcription readout; actives raise or lower the signal. The gist of the method: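 Endogenous transcription factor activity read as reporter transcript abundance via RT-PCR and capillary electrophoresis. HepG2 cells transiently transfected, 24 h chemical exposure. Gain or loss fitted against DMSO baseline.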

The nature of assay [3]: ATG_M_32_CIS: Attagene CIS-FACTORIAL HepG2 Assay for M32 Transcription Factor (Internal Marker) (AID 2282949).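 Further: background control marker of the multiplexed CIS panel rather than a real target.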 The following applies: HepG2 Attagene cis-factorial M32 reporter, mRNA; actives raise or lower the signal. The gist of the method:
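HepG2 transfectants (cis-regulated reporter transcription units) dosed 24 h. Reporter mRNA by RT-PCR plus CE, analysed as gain or loss relative to DMSO.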

The nature of assay [4]: ATG_M_06_CIS: Attagene CIS-FACTORIAL HepG2 Assay for M06 Transcription Factor (Internal Marker) (AID 2282950). The following applies: HepG2 Attagene CIS-FACTORIAL M06 internal marker reporter; actives raise or lower the signal. In a few lines:
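Measured 24 h post-dosing in transiently transfected HepG2 cells, this internal-marker endpoint reports reporter mRNA via RT-PCR with fluorescent primer extension and capillary electrophoresis. DMSO served as negative control and baseline for bidirectional fitting.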

Assay [5] deals with Hypoxia-inducible factor 1-alpha (Homo sapiens) (UniProt Q16665). Description: ATG_HIF1a_CIS: Attagene CIS-FACTORIAL HepG2 Assay for human Hypoxia Inducible Factor 1 (HIF1A) (AID 2282951). The following applies: HepG2 Attagene cis-factorial HIF1a reporter transcription; actives raise or lower the signal. The gist of the method:
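Dosed 24 h, transfected HepG2 cells yielded total RNA whose reporter transcripts were RT-PCR-amplified and sized by capillary electrophoresis using fluorescent labelling; DMSO defined baseline, with gain and loss of signal both fitted.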

In assay [6] the target is Hepatocyte nuclear factor 6 (Homo sapiens) (UniProt Q9UBC0). The experiment in a line: ATG_HNF6_CIS: Attagene CIS-FACTORIAL HepG2 Assay for human Hepatocyte Nuclear Factor 6 (HNF6) (AID 2282952). As to conditions: HepG2 Attagene cis-factorial HNF6 reporter transcription; actives raise or lower the signal. In a few lines: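 First, HepG2 cells were transfected with the multiplexed cis reporter library and dosed with chemical for 24 h. Next, RNA was reverse-transcribed, PCR-amplified and fluorescently labelled. Finally, HpaI-digested fragments were read by capillary electrophoresis.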
Sequence of Hepatocyte nuclear factor 6 (Homo sapiens) (Q9UBC0 whole entry, looked up, the tested form may be a part): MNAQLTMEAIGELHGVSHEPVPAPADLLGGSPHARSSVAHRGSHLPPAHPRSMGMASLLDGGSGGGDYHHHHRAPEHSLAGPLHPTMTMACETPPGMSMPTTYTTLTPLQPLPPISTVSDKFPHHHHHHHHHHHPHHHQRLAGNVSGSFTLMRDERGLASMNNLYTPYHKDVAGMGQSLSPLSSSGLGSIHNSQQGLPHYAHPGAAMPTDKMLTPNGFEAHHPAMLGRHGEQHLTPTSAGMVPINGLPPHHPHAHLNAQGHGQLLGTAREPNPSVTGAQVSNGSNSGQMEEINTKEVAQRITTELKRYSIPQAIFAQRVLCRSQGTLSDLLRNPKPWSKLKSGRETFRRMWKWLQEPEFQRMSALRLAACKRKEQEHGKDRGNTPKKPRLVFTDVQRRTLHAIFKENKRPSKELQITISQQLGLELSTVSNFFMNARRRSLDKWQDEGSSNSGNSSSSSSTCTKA

For assay [7], the target named is Heat shock factor protein 1 (Homo sapiens) (UniProt Q00613). Description: ATG_HSE_CIS: Attagene CIS-FACTORIAL HepG2 Assay for human Heat Shock Transcription Factor 1 (HSE) (AID 2282953). The following applies: HepG2 HSE cis-reporter, Attagene RNA transcription; actives raise or lower the signal. The gist of the method:
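Reporter mRNA induction in HepG2 is measured 24 h after dosing, using transiently transfected multiplexed cis-regulated reporter units. Signal comes from capillary electrophoresis of labelled RT-PCR products, with DMSO as negative control.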

Assay [8] can be described thus: ATG_MRE_CIS: Attagene CIS-FACTORIAL HepG2 Assay for human Metal Responsive Element (MRE) (AID 2282954). As to conditions: HepG2 MRE cis-reporter transcription, Attagene multiplex; actives raise or lower the signal. In a few lines: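 Endogenous MRE-dependent transcription read as reporter mRNA in transiently transfected human HepG2 cells at 24 h. RNA reverse-transcribed, PCR-amplified, labelled and resolved by capillary electrophoresis; gain or loss relative to DMSO.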

A short description of assay [9]: ATG_PXRE_CIS: Attagene CIS-FACTORIAL HepG2 Assay for human Pregnane X Receptor Element (PXRE) (AID 2282957). The following applies: HepG2 Attagene CIS-FACTORIAL PXRE reporter, mRNA; actives raise or lower the signal. The gist of the method: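 After a 24 h chemical incubation, total RNA from transfected HepG2 cells was reverse-transcribed and reporter cDNA amplified, FAM-labeled, HpaI-digested and sized by capillary electrophoresis. DMSO served as baseline for bidirectional curve fitting.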

Assay [10] is described as follows: ATG_RORE_CIS: Attagene CIS-FACTORIAL HepG2 Assay for human RAR-related Orphan Receptor Element (RORE) (AID 2282959). The following applies: HepG2 Attagene cis-factorial RORE reporter, mRNA; actives raise or lower the signal. In a few lines: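 Transiently transfected HepG2 reporter cells were treated 24 h. Reporter transcripts were detected by RT-PCR and capillary electrophoresis, with bidirectional fitting against DMSO.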

The nature of assay [11]: ATG_Sox_CIS: Attagene CIS-FACTORIAL HepG2 Assay for human SRY-box transcription factor (SOX) (AID 2282960). As to conditions: HepG2 Attagene cis-factorial SOX reporter, mRNA; actives raise or lower the signal. The gist of the method: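 Gain- or loss-of-signal endpoint, fitted bidirectionally with DMSO as negative control. Based on reporter mRNA from transfected HepG2 cells harvested 24 h post-treatment and quantified via RT-PCR and capillary electrophoresis.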

Assay [12] deals with Transcription factor Sp1 (Homo sapiens) (UniProt P08047). Description: ATG_Sp1_CIS: Attagene CIS-FACTORIAL HepG2 Assay for human Specificity Protein 1 (Sp1) (AID 2282961). The following applies: HepG2 Sp1 cis-reporter transcription, actives raise or lower the signal. The gist of the method:
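Endpoint reflects endogenous Sp1 transcriptional activity, not an exogenous fusion protein: HepG2 cells with transfected cis-regulated reporters, 24 h dosing, RT-PCR/capillary electrophoresis mRNA read-out, DMSO-normalised bidirectional fit.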

Assay [13] can be described thus: ATG_SREBP_CIS: Attagene CIS-FACTORIAL HepG2 Assay for human Sterol Regulatory Element Binding (SREBP) (AID 2282962). The following applies: HepG2 Attagene cis-factorial SREBP reporter, mRNA; actives raise or lower the signal. In a few lines:
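Endogenous SREBP activity read as cis-element-driven reporter transcript in transiently transfected HepG2, 24 h post-dosing; quantified via RT-PCR plus capillary electrophoresis of fluorescent fragments. Gain or loss of signal fitted relative to DMSO baseline.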

Assay [14] in a line: ATG_TA_CIS: Attagene CIS-FACTORIAL HepG2 Assay for human TA Basal Promoter (AID 2282964). As to conditions: HepG2 Attagene CIS-factorial TA basal promoter reporter; actives raise or lower the signal. The gist of the method: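 Cis-factorial format in HepG2: reporters report endogenous factors, not chimeric Gal4 fusions. After 24 h treatment, reporter transcripts were measured by RT-PCR-capillary electrophoresis fluorescence, analysed bidirectionally versus DMSO.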

The nature of assay [15]: ATG_TCF_b_cat_CIS: Attagene CIS-FACTORIAL HepG2 Assay for human T-Cell-Factor with beta-catenin (TCF/b-cat) (AID 2282965). As to conditions: HepG2 TCF/beta-catenin cis-reporter transcription, actives raise or lower the signal. The gist of the method: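 Endogenous TCF/LEF activity read as reporter transcript level via RT-PCR and capillary electrophoresis fluorescence in transfected HepG2, 24 h exposure; gain or loss of signal fitted against DMSO controls.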

Assay [16] concerns the target Bile acid receptor (Homo sapiens) (UniProt Q96RI1). Description: ATG_IR1_CIS: Attagene CIS-FACTORIAL HepG2 Assay for human Nuclear Receptor Subfamily 1 Group H Member 4 (NR1H4), IR1 submotif (AID 2282946). The following applies: IR1 reporter transcription, actives raise or lower the signal. The gist of the method: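 HepG2 cells transiently transfected with multiplexed cis-element reporter units read endogenous transcription factor activity. After 24 h compound exposure, reporter mRNA was quantified by RT-PCR, fluorescent labelling, HpaI digestion and capillary electrophoresis; bidirectional fitting versus DMSO baseline.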

Assay [17] has as its target Paired box protein Pax-6 (Homo sapiens) (UniProt P26367). The experiment in a line: ATG_Pax6_CIS: Attagene CIS-FACTORIAL HepG2 Assay for human Paired Box 6 (PAX6) (AID 2282956). As to conditions: HepG2 CIS-FACTORIAL PAX6 reporter transcription, RNA readout; actives raise or lower the signal. The gist of the method: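 Read-out is reporter transcript level, measured by RT-PCR with fluorescent primer extension and capillary electrophoresis after 24 h dosing of transfected HepG2 cells. Activity in either direction fitted relative to DMSO control.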

The target in assay [18] is Signal transducer and activator of transcription 3 (Homo sapiens) (UniProt P40763). The experiment in a line: ATG_STAT3_CIS: Attagene CIS-FACTORIAL HepG2 Assay for human Signal Transducer and Activator of Transcription 3 (STAT3) (AID 2282963). The following applies: HepG2, Attagene cis-factorial STAT3 reporter transcription; actives raise or lower the signal. In a few lines:
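Readout is reporter transcript quantified by RT-PCR and capillary electrophoresis, with 6-FAM primer extension and HpaI digestion. Total RNA is taken 24 h after dosing transiently transfected HepG2 carrying cis-regulated reporter units. Bidirectional fit against DMSO.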

Assay [19] is described as follows: ATG_PBREM_CIS: Attagene CIS-FACTORIAL HepG2 Assay for human Phenobarbital-responsive Enhancer Module (PBREM) (AID 2282955). The following applies: HepG2 PBREM cis-reporter, Attagene multiplexed transcription; actives raise or lower the signal. The gist of the method:
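Transfected liver-derived HepG2 cells exposed 24 h; PBREM reporter transcript quantified via RT-PCR and capillary electrophoresis, with activity in either direction referenced to DMSO.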

Activity calls are given as the source filed them. How the source made its calls: active means hit-call score of the fitted dose curve at least 0.9, where 1 is the maximum; inactive means score below 0.9.

Sequence of Transcription factor Sp1 (Homo sapiens) (P08047 whole entry, looked up, the tested form may be a part): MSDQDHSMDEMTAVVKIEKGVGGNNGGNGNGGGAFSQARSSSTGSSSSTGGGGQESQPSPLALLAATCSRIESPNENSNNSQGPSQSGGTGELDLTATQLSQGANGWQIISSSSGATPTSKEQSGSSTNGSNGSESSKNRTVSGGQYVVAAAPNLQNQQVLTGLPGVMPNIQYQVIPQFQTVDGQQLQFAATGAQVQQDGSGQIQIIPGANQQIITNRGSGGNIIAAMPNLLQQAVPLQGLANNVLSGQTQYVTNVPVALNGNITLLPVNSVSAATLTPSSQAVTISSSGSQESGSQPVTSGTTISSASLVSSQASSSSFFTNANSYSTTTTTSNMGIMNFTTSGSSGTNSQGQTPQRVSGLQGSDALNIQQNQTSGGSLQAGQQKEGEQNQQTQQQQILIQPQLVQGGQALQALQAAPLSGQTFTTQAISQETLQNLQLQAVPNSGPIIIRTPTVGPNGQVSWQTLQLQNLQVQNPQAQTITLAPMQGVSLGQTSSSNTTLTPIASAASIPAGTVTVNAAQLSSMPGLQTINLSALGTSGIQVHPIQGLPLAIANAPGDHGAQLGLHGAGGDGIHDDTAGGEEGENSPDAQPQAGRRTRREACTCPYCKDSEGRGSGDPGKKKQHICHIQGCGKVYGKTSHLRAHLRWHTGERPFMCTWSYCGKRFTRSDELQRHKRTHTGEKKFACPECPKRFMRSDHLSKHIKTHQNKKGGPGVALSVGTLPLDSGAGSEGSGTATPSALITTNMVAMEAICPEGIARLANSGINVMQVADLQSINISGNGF
Sequence of Hypoxia-inducible factor 1-alpha (Homo sapiens) (Q16665 whole entry, looked up): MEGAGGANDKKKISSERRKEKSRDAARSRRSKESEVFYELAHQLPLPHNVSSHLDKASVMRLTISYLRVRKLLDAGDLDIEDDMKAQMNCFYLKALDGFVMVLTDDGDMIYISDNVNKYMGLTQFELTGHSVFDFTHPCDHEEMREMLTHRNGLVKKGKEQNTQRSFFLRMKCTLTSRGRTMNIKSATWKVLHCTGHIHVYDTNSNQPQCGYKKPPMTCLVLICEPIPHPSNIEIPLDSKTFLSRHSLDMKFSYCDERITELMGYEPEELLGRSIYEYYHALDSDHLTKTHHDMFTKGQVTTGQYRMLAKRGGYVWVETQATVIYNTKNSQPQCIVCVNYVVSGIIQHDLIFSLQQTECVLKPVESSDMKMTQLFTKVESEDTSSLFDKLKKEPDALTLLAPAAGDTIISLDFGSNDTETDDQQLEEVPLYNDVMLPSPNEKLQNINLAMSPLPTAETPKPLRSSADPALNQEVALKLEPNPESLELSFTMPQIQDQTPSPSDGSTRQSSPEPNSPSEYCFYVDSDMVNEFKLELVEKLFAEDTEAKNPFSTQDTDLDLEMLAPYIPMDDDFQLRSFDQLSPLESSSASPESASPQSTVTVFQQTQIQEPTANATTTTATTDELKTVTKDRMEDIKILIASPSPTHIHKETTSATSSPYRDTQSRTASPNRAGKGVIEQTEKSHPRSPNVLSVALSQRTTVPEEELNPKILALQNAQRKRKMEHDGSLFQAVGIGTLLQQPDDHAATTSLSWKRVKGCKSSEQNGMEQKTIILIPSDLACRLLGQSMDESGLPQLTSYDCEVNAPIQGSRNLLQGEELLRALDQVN
Sequence of Heat shock factor protein 1 (Homo sapiens) (Q00613 whole entry, looked up): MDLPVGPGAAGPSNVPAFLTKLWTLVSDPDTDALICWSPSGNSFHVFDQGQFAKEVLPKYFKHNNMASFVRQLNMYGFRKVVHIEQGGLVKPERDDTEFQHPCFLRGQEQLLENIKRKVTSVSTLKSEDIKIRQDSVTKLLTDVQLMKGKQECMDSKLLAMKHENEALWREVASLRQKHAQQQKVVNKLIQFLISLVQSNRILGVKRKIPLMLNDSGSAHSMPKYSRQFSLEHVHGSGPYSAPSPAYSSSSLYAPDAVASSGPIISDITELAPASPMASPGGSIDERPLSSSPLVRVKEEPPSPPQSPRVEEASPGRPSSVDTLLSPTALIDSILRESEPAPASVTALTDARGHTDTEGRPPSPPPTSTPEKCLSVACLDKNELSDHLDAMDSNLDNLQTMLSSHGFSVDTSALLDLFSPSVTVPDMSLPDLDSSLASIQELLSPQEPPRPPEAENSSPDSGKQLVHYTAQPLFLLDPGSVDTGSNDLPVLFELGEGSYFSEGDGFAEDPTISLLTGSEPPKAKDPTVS
Sequence of Signal transducer and activator of transcription 3 (Homo sapiens) (P40763 whole entry, looked up): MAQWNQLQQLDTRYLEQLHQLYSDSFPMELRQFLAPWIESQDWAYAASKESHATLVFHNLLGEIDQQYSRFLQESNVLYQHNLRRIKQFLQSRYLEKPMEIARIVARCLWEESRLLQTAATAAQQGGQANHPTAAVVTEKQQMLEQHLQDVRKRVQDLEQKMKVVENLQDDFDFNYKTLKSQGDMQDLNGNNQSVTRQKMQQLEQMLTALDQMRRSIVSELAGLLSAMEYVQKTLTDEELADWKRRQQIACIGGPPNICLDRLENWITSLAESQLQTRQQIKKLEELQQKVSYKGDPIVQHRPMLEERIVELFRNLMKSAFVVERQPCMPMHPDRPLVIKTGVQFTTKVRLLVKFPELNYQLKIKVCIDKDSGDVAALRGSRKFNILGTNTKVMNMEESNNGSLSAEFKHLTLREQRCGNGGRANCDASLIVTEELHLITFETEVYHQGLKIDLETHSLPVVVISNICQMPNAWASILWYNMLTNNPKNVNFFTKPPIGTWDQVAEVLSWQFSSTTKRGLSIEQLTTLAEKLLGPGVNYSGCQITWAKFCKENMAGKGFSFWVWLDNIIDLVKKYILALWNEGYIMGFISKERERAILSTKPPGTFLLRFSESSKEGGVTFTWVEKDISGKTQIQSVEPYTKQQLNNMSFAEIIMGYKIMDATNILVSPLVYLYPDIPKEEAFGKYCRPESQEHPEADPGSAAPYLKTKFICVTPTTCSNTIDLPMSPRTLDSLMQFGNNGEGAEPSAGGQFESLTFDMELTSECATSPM
Sequence of Paired box protein Pax-6 (Homo sapiens) (P26367 whole entry, looked up): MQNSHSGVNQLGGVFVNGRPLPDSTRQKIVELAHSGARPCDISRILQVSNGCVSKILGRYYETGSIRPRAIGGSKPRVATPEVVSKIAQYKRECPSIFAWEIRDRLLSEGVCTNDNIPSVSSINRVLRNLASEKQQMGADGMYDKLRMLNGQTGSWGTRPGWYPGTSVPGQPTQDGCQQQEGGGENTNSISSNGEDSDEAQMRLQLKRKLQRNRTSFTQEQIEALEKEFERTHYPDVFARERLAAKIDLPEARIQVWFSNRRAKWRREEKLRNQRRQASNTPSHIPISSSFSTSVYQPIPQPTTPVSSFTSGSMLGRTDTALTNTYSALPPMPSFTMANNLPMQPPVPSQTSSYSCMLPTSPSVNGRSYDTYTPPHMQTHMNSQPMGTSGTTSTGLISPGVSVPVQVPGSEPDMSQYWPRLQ
Sequence of Bile acid receptor (Homo sapiens) (Q96RI1 whole entry, looked up): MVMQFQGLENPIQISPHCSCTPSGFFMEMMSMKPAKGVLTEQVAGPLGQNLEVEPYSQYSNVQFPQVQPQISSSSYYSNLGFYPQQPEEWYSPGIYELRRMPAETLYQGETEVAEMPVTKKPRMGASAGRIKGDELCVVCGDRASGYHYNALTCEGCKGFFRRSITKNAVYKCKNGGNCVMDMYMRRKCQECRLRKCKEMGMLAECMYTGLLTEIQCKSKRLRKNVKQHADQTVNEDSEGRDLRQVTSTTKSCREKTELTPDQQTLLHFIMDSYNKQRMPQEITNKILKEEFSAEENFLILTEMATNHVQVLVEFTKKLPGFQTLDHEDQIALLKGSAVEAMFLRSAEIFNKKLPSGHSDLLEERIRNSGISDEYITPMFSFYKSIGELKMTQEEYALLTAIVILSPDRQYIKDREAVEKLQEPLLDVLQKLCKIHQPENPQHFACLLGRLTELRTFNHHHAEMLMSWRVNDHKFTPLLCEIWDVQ

As to `Brc1ccc(Oc2ccccc2)cc1`, the compound was called inactive in assay [1], in [3], in assay [4], in [5], in assay [6] and in assay [7]. The outcome in assay [8], in assay [9], in [10], in assay [11], in assay [14] and in assay [15] was inactive. The AC50 in assay [2] is 100 µM (active); in assay [12] it was 100 µM (active); in [13], 149 µM (active).
Turning to `CCN(CC)N=O`, the outcome in assay [16], in assay [2], in [3], in [4], in assay [5] and in assay [6] was inactive. Moreover, the compound was classed as inactive in assay [7], in assay [8], in [17], in assay [9], in assay [10] and in assay [11]. In addition, the compound was called inactive in assay [12], in assay [13], in [18], in assay [14] and in assay [15].
Take `O=C(O)C1C2CCC(O2)C1C(=O)O` (stereo not drawn): the outcome in assay [1], in [4], in [6], in [7], in assay [11] and in assay [13] was inactive. Also, the compound was classed as inactive in [18], in assay [14] and in assay [15]. In addition, the AC50 was 61.9 µM (active) in assay [2]; 159 µM (active) in assay [3]; 149 µM (active) in assay [8]; 160 µM (active) in assay [19]; 68.6 µM (active) in [9]; 100 µM (active) in assay [10]. The AC50 in assay [12] was 100 µM (active).
Regarding `Cc1ccc(N=C=O)cc1N=C=O`, the result in assay [1], in assay [2], in assay [3], in assay [5], in [6] and in assay [8] was inactive. For the same compound, the outcome in [19], in [17], in assay [9], in assay [10], in [11] and in [12] was inactive. Besides, the outcome in assay [13], in assay [14] and in [15] was inactive.

The values above are taken from PubChem BioAssay (EPA / NIEHS).
